# From PubChem BioAssay AID1220 (Sanford-Burnham Center for Chemical Genomics, 2008)
# The whole screen tested about 190,000 compounds, of which about 1,300 (0.68%) were called active. Cut-off read from the data, not from the text of the source: active = inhibition above about 50%; inactive = the rest. Many of the other results were omitted from the sample, so actives are more common in it than they were.
# Molecular target: Mannose-6-phosphate isomerase (Homo sapiens) (UniProt P34949)
# Assay: human PMI inhibitors, high substrate, primary screen, biochemical, fluorescence intensity, high mannose 6-phosphate (AID 1220)
# Conditions: recombinant PMI enzyme, coupled fluorescence intensity; at 20 µM; hits give high values
# Mannose-6-phosphate isomerase (Homo sapiens), sequence (P34949 whole entry, looked up): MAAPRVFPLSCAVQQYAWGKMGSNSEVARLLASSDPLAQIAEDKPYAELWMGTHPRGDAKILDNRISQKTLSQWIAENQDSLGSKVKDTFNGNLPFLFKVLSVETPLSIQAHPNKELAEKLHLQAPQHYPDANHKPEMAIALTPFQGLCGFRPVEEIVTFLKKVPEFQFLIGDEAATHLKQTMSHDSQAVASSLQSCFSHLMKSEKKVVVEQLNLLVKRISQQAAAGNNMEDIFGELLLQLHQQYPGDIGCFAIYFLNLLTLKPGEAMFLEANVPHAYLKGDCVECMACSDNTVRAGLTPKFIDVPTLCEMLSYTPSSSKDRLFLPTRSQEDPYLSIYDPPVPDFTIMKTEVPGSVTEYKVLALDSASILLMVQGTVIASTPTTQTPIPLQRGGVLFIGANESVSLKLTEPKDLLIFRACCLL
row,SMILES,inhibition
1,CC(NC(=O)Cc1ccccc1[N+](=O)[O-])c1ccccc1 (stereo unspecified),7.4% (inactive)
2,CCCn1c(CCc2ccccc2)n[nH]c1=S,2.6% (inactive)
3,COc1ccccc1CC(=O)Nc1ccc(O)cc1C(=O)O,2.5% (inactive)
4,Brc1ccc(/C=N/Nc2ccccn2)cc1,-7.7% (inactive)
5,c1cc2c3c(cccc3c1)C(N1CCCCC1)=N2,58.7% (active)
6,Cc1cccc(C(=O)NCCc2nnc(SCC(=O)Nc3nc(C)cs3)n2C)c1,4% (inactive)
7,CC1CCCN(C(C(=O)NC2CCCCC2)c2cc3c(cc2[N+](=O)[O-])OCO3)C1 (stereo unspecified),41.4% (inactive)
8,Cc1ccc(Nc2nnc(SCc3cc(=O)n4ccsc4n3)s2)c(C)c1,8.6% (inactive)
9,O=C(COc1cccc(C(F)(F)F)c1)N1CCN(c2ccc(O)cc2)CC1,50.6% (active)
10,O=C1c2ccccc2-c2nccnc21,6.6% (inactive)
11,O=[N+]([O-])c1cc(-c2ncccn2)cs1,-6.6% (inactive)
12,CCOC(=O)c1c(C)oc2ccc(O)cc12,2.8% (inactive)
13,Nc1cc2c(cc1[N+](=O)[O-])OCCOCCOCCO2,19.7% (inactive)
14,C=C(C)C1Cc2c(C)nn(-c3ccccn3)c2C1 (stereo unspecified),-10.9% (inactive)
15,O=C(NCC1CCCCC1)C1CCCN(C(=O)NC2CCCCC2)C1 (stereo unspecified),-1.6% (inactive)
16,CCOC(=O)/C(N=Nc1ccc(C(=O)O)cc1[N+](=O)[O-])=C(\C)O,-1.9% (inactive)
17,CN1C(=O)N(C)c2ccc(C=O)c3cccc1c23,63.6% (active)
18,CC1CCCCC1NCC(=O)NCc1ccc(F)cc1 (stereo unspecified),-10.5% (inactive)
19,Oc1c(C2=NCCNC(C(F)(F)F)=C2)ccc2ccccc12,54.4% (active)
20,O=C(NCc1ccc(Cl)cc1)c1ccc(-c2ccccc2C(F)(F)F)o1,2.3% (inactive)
21,O=C1CC(N2CCN(c3ccc(F)cc3)CC2)C(=O)N1c1ccc2c(c1)OCO2 (stereo unspecified),24.1% (inactive)
22,O=C(O)CN1C(=O)/C(=C/c2ccsc2)SC1=S,-5.3% (inactive)
23,Cc1ccc2cccc(OC(=O)c3ccc4c(c3)OCCO4)c2n1,54% (active)
24,O=C(O)C1=C[C@H](c2ccccc2)C[C@H](OCc2ccc(CO)cc2)O1,2.2% (inactive)

row,SMILES,inhibition
1,Cc1c(N=CC=Nc2c(C)n(C)n(-c3ccccc3)c2=O)c(=O)n(-c2ccccc2)n1C,-5.1% (inactive)
2,CCc1ccc(NC(=S)N2CCCC(C(F)(F)F)C2)cc1 (stereo unspecified),13.4% (inactive)
3,O=C1OC(Nc2ccc(Br)cc2F)c2ccccc21 (stereo unspecified),-12.4% (inactive)
4,Cc1ccc(C(=O)Nc2ccc(Br)cc2)cc1S(=O)(=O)Nc1ccccn1,3.7% (inactive)
5,O=C1c2ccccc2C(=O)c2c1ncn2-c1ccccc1,59.1% (active)
6,Cc1ccc(NCC(=O)N=Nc2c(O)n(C)c3ccccc23)cc1,-2.1% (inactive)
7,CNc1oc(-c2ccc(Cl)cc2)nc1C#N,0.9% (inactive)
8,COCCn1c(N)c(S(=O)(=O)c2cccs2)c2nc3ccccc3nc21,4.3% (inactive)
9,CCOc1cc(NC(=O)c2cccs2)c(OCC)cc1NC(=O)CCC(=O)NCCN1CCOCC1,10.6% (inactive)
10,CC1CCCC(C)N1/N=C/c1ccc(Cl)cc1 (stereo unspecified),-10.4% (inactive)
11,O=C(NNC(=O)C1CC1c1ccccc1)c1ccccc1F (stereo unspecified),-2.1% (inactive)
12,CC(/C=N/NC(=O)c1cc(-c2ccncc2)nc2ccccc12)=C\c1ccco1,11.8% (inactive)
13,O=C(c1ccco1)c1coc2c1cc(O)c1ccccc12,51.1% (active)
14,CCCc1nc(N)c(C#N)c(N)c1C#N,3.2% (inactive)
15,CC1CCC2C(=O)N(c3ccc(C(=O)Oc4cccc5cccnc45)cc3)C(=O)C2C1 (stereo unspecified),48.7% (inactive)
16,CCCC(=O)c1ccc(N2CCN(C(=O)c3ccc(Br)cc3)CC2)c(F)c1,-2.3% (inactive)
17,CC(=O)c1ccc(NC(=O)Nc2ccc([N+](=O)[O-])cc2)cc1,-0.1% (inactive)
18,Brc1ccc(C2=Nc3cccc4cccc(c34)N2)o1,12.1% (inactive)
19,Cc1cc(C)c(S(=O)(=O)Nc2cc(SCC(=O)O)c(O)c3ccccc23)cc1C,21.6% (inactive)
20,O=C1N/C(=C/c2ccc(N3CCOCC3)o2)C(=O)N1c1cccc(Cl)c1,15.3% (inactive)
21,Cn1cc(S(=O)(=O)CC(=O)Nc2ccc3c(c2)OCCO3)c2ccccc21,50.9% (active)
22,O=C(CCc1c[nH]c2ccccc12)NCC(=O)Nc1ccc(F)c(F)c1F,-1.9% (inactive)
23,COC(=O)CN1C(=O)C2(C(C#N)=C(N)Oc3n[nH]c(-c4cccs4)c32)c2ccccc21 (stereo unspecified),7.3% (inactive)
24,Cc1cccc(C)c1NC(=S)/C(=C(\[O-])c1cccs1)[n+]1ccccc1,5.5% (inactive)

row,SMILES,inhibition
1,Cc1sc2ncnc(SCC(=O)N3CCN(C(=O)c4ccco4)CC3)c2c1C,6.2% (inactive)
2,COc1ccc(/C=N/Nc2nonc2N)cc1OC,-6.6% (inactive)
3,CCOc1cc(N2CCOCC2)c(OCC)cc1NC(=O)CSc1n[nH]c(N)n1,37.1% (inactive)
4,COc1cc(NC(=O)Cn2cnc3ccccc3c2=O)c(OC)cc1Cl,14.9% (inactive)
5,Fc1ccc2nc(N3CCOCC3)sc2c1,-5.9% (inactive)
6,CCCCc1cc2c(c(NC(=O)CC)n1)c(=O)oc1ccccc12,-0.5% (inactive)
7,O=C1CN(CC(=O)N2CCOCC2)c2ccccc2O1,51.9% (active)
8,CCc1nc(Nc2ccc3c(c2)OCO3)c2oc3ccccc3c2n1,23% (inactive)
9,COc1cc(C2C(C#N)=C(C)NC3=C2C(=O)CC(C)(C)C3)ccc1OCCO (stereo unspecified),5.4% (inactive)
10,CCN(C(=O)COc1cccnc1[N+](=O)[O-])C1CCS(=O)(=O)C1 (stereo unspecified),43.2% (inactive)
11,Cc1ccc(C)c(NC(=O)CCC(=O)NNC(=O)C(c2ccccc2)c2ccccc2)c1,-16.3% (inactive)
12,O=C(NCc1ccccc1)C1=C[C@H](c2csc3ccccc23)C[C@H](OCCCCO)O1,53.9% (active)
13,S=C(Nc1ccccc1Cl)N1CCCC1,13.6% (inactive)
14,CC(C(=O)Nc1cccc([N+](=O)[O-])c1)N1CCN(C/C=C/c2ccccc2)CC1 (stereo unspecified),12% (inactive)
15,Nn1c(SCC(=O)NCc2ccccc2)nncc1=O,11.9% (inactive)
16,CCOC(=O)C1=C2c3ccc4ccccc4c3CC(C)(C)N2C(=O)C1=O,27.6% (inactive)
17,CCOC(=O)CNC(=O)Nc1ccccc1C(=O)OC,-7.2% (inactive)
18,CCOc1ccccc1-c1c2cc(O)c(=O)cc-2oc2cc(O)c(O)cc12,42% (inactive)
19,CC1(C)CC(=O)C(C=Nc2ccc3c(c2)OCO3)=C(O)C1,14.2% (inactive)
20,Cc1cc(=O)c2ccccc2s1,0.5% (inactive)
21,CCCN1CCCc2cc(CN)ccc21,50.4% (active)
22,Cc1cc(C)c(S(=O)(=O)n2nc(C)c(Br)c2C)c(C)c1,-6.9% (inactive)
23,CC(=O)N/N=C/c1c(C)[nH]n(-c2ccccc2)c1=O,7.9% (inactive)
24,O=C1OCC(CO)(CO)N=C1NNc1cc(Cl)ccc1Cl,-81.3% (inactive)

row,SMILES,inhibition
1,CN(C)c1ccc(Cl)cc1N,53.2% (active)
2,S=C(Nc1ccc2nc(-c3ccccn3)c(-c3ccccn3)nc2c1)N1CCOCC1,-7.8% (inactive)
3,Nc1c(O)ccc2c1C(=O)c1ccccc1C2=O,5.1% (inactive)
4,Cc1cccc(N2CSC3=C(C#N)C(c4ccc(C)o4)CC(=O)N3C2)c1 (stereo unspecified),-1.2% (inactive)
5,Cc1ccc(C(=O)N/N=C/c2ccc(N3CCOCC3)cc2)c(C)c1,-8% (inactive)
6,O=C(/C=C/c1cccs1)NC1CCS(=O)(=O)C1 (stereo unspecified),54.7% (active)
7,CN(C)c1ccc(N/C=C/C(=O)C(F)(F)F)cc1,56.5% (active)
8,CC(=O)Nc1ccc(S(=O)(=O)Oc2ccc3c(c2)C(C)=CC(C)(C)N3)cc1,29.5% (inactive)
9,COc1ccc(NC(=O)N2CCN(S(C)(=O)=O)CC2)cc1OC,14% (inactive)
10,Cc1ccc(NC(=S)N2CCCN(Cc3ccc(F)cc3)C2)c(C)c1,-3.7% (inactive)
11,CCOC(=O)c1cc2c(ccn2C)n1CC(=O)N1C(C)CCCC1C (stereo unspecified),52% (active)
12,CCCCOC(=O)c1cc(=O)[nH]c2ccccc12,6.8% (inactive)
13,Cc1ccc(-n2cccc2/C=C2\C(=N)N3N=C(c4ccco4)SC3=NC2=O)cc1,-16.6% (inactive)
14,COc1ccccc1OCc1ccc(C(=O)NCc2cccnc2)o1,6.8% (inactive)
15,CCOC(=O)c1c(C)n(C)c2ccc(O)c(CN3CCN(C)CC3)c12,54.1% (active)
16,NC(Cc1c[nH]c2ccccc12)C(=O)NCc1ccco1 (stereo unspecified),55.4% (active)
17,CC(=O)Nc1ccc(C(=O)OCC(=O)Nc2ccccc2Sc2ccccc2)cc1,2.4% (inactive)
18,CCOC(=O)c1c(-c2ccc(C)o2)csc1N,51.6% (active)
19,Nc1ncc2c(n1)-c1ccccc1CC2,32.5% (inactive)
20,CCOC(=O)Cn1c2ccc(C)cc2c2nc(C)sc21,26.1% (inactive)
21,CC(CCn1cccn1)NC(=O)c1cc(COc2ccc(F)cc2F)on1 (stereo unspecified),7.7% (inactive)
22,COc1ccc(CN2CCN(S(=O)(=O)c3ccc(NC(C)=O)cc3)CC2)cc1OC,-2.1% (inactive)
23,CCS(=O)(=O)N1Cc2ccccc2CC1C(=O)Nc1ncc(C)s1 (stereo unspecified),-7.1% (inactive)
24,O=C(O)c1[nH]c2ccccc2c1C=NCc1ccccc1Cl,-5% (inactive)
